# Assay outcomes as filed in PubChem BioAssay.
# TCR act: Activators of T cell receptors: qHTS campaign; Potency, µM (series often up to 9.22 µM), most hits filed as activators; primary human leukocytes, anti-CD3, IL-2 HTRF, 48 h; 330,000 tested, under 10 active
#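 Activity was scored as IL-2 release from primary human leukocytes given only a TCR signal (a-CD3 beads) plus compound for 48 hr. Detection used a two-antibody HTRF format read at 665nm.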
# Akt phos inh: HTS Assay for Inhibitors of Akt Phophorylation: Primary Screen; activity change, % for hits at 50 µM; AID 651550, 2012; 360,000 tested, 0.32% active; Neuro2A IGF-stimulated pAkt S473 HTRF, 20 min; hits give low values; in the data active = activity change below about -80%; inconclusive = mostly about -51% to -80%
#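 Single-point screen (50 µM final compound) in Neuro2A cells stimulated 20 min with 6 nM IGF at 37 deg C. After lysis, Ser473-phosphorylated Akt read by HTRF (ex 330 nm, em 615/665 nm) as the 665/615 ratio.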
# BRCA1 expr act: qHTS Assay to Identify Small Molecule Activators of BRCA1 Expression. Potency, µM (doses to about 46.1 µM), actives largely listed as activators. 380,000 tested, 1.1% active. MCF7-BRCA1-FFLuc reporter, luminescence, 48 h; response scale: scaled: vehicle 0%, 10 µM genistein 100%. AID 624202, 2012; note: nearly all actives have a fitted effect of over 80% in size
#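 MCF7-BRCA1-FFLuc, 2000 cells/well; 2 h attach, 37 °C/5% CO2; compound 48 h; luciferase substrate 15 min; luminescence end-point. Norm. to genistein 10 microM max activation and DMSO; concentration-response curves fitted.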
# PINK1 expr mod: A Quantitative High throughput Screen to Identify Chemical Modulators of PINK1 Expression; PINK1 immunofluorescence, high-content cytometry, 24 h; Potency, µM (titrated, usually from 76.6 µM), usual class: activators; 410,000 tested, 0.2% active; AID 624263, 2012; active = well fitted activation curve with a large enough effect; inconclusive = small, poorly fitted or top-dose-only effect; cell line not stated here; note: nearly all actives have a fitted effect of over 65% in size
#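 Stable cell line treated 24 h with compounds at 5 concentrations (CCCP controls), then fixed and immunostained for PINK1 plus nuclear and cell stains; PINK1 immunofluorescence quantified by laser-scanning microplate cytometry.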
# Numbers stand for hits; i = inactive; ? = inconclusive; nt = no result shown. In the library only some 1.5% were active in any assay of this set; here they are far more common. Unless noted, calls come from the whole dose curve; as a rule, active = well fitted curve in the direction sought with a large enough effect; inconclusive = small, poorly fitted or top-dose-only effect, or another doubt; inactive = no such curve, though single readings can be large; an effect the other way counts as inactive or inconclusive.
SMILES,TCR act,Akt phos inh,BRCA1 expr act,PINK1 expr mod
O=C(NC1CCCCCCC1)c1cc(F)c(F)cc1Cl,i,i,1.78µM,i
S=c1[nH]nc(COc2ccccc2)n1Cc1ccccc1,i,i,i,i
O=C(CSc1nc2ccccc2[nH]1)c1c[nH]c2ccccc12,i,i,i,i
O=C(CSc1nnc(Cc2cccs2)n1-c1ccccc1)NCc1ccc2c(c1)OCO2,i,-84.9%,i,i
CC(/C=N/Nc1nnc(C)c(=O)[nH]1)=C\c1ccccc1,i,i,10µM,i
O=C(CSc1nnc2sc3ccccc3n12)c1ccco1,nt,i,13µM,nt
OC1(c2ccc3c(c2)CN(Cc2ccco2)CCO3)CCN(c2ccccc2F)CC1,nt,nt,nt,i
COc1cc(C(=S)N2CCCC2)ccc1OCc1ccc(C)cc1,nt,i,11µM,i
C[N+](C)(CCCCCI)c1ccc(/C=C/c2nc3ccccc3s2)cc1,nt,nt,i,?
NC1=NC(=O)/C(=C\C=C\c2ccccc2)S1,i,i,i,i
Cc1ccc(N2Cc3ccccc3C2=S)cc1,i,i,4µM,i
O=C(Nc1ccccc1F)Nc1ccccc1F,i,i,5.01µM,i
CCn1c(/C=C/c2c[nH]c3ccccc23)nc2ccccc2c1=O,i,i,?,?
COc1ccc(C(=O)N(c2ccc(OC)cc2)S(=O)(=O)c2cccs2)cc1,i,i,i,i
CCOC(=O)c1ccc(NC(=O)CCn2nnc3ccccc32)cc1,i,i,i,i
CCCCc1ccc(-c2csc(/C(C#N)=C\c3ccco3)n2)cc1,i,i,10µM,i
O=C(c1ccco1)N1CCN(C(=O)c2ccc(-c3ccccc3Cl)o2)CC1,i,i,8.9µM,i
O=C1NC(=O)C(Cc2ccccc2F)(C2CCN(Cc3cccn3-c3cccnc3)CC2)N1 (centres undefined),nt,nt,nt,i
COc1ccc(OCC(O)Cn2c(=N)n(CCN3CCCCC3)c3ccccc32)cc1 (centres undefined),i,i,i,i
Cc1ccc(N=Nc2c(N)n[nH]c2N)cc1,i,i,10µM,i
O=C(NCC1Cc2cc(-c3cncnc3)cc(Cl)c2O1)c1cccc(Cn2cccn2)c1 (centres undefined),nt,nt,nt,i
Cc1cc(OCCN2CCOCC2)ccc1Cl,i,i,12.6µM,i
COc1cccc(NC(=O)NC2CCCCCCC2)c1,i,i,10µM,i
COCCNC(=O)c1cn(C2CCN(C3CCCC3)CC2)nn1,nt,nt,nt,i
Cc1nc2cc(NC(=O)[C@@H]3C[C@@H](Sc4ccccn4)CN3Cc3cccc(Cl)c3)ccc2s1,nt,nt,nt,i
SMILES,TCR act,Akt phos inh,BRCA1 expr act,PINK1 expr mod
CC(C)c1c(C(=O)NCc2cccnc2)cnn1-c1nccc(-c2ccccc2F)n1,nt,nt,nt,i
COCCOC(=O)N1CCN(/[N+]([O-])=N/Oc2ccc([N+](=O)[O-])cc2[N+](=O)[O-])CC1,nt,nt,i,i
CCOC(=O)c1ccc(NC(=O)CCc2nc(-c3ccccc3)no2)cc1,i,-100.9%,i,i
Cc1ccccc1NC(=O)CSc1nc2ccc(NC(=O)c3cccs3)cc2s1,nt,nt,i,i
CCOc1ccc(S(=O)(=O)N2CCC(N3CCN(Cc4ccc(F)cc4)C(=O)C3=O)CC2)cc1,nt,nt,nt,i
O=C(Nc1nc2c(s1)CCCC2)c1cccs1,i,i,?,i
Cc1ccc(NC(=S)Nc2ccc(C(C)C)cc2)cc1S(=O)(=O)N1CCCCCC1,i,i,i,11µM
Cc1ccc2nc(/C(C#N)=C\c3ccc(N4CCOCC4)o3)[nH]c2c1,i,i,i,11µM
COc1cccc(C2(CC(=O)N3CCCCC3CO)CC(=O)N(C)C2=O)c1 (centres undefined),nt,nt,nt,i
CCN(CC(=O)Nc1ccc2c(c1)OCCO2)C(=O)c1cc(Cl)nc2ccccc12,i,i,i,i
CC(C)Cc1nc2cc(NS(=O)(=O)N(C)C)cc(C(=O)N3CCc4ccccc4C3)c2n1C,nt,nt,nt,i
CN1CCN(Cc2c(O)ccc3occ(C(=O)c4ccccc4)c23)CC1,nt,i,i,i
CCN1/C(=C/c2ccc3cccc(C)c3[n+]2CC)Sc2ccccc21,i,i,i,4µM
O=C1OC(c2ccccc2)=C/C1=C/N1CCCCC1,i,i,3.98µM,i
CCOc1ccc(-c2cn3ccccc3n2)cc1[N+](=O)[O-],i,i,4µM,i
COc1ccc(Cc2n[nH]c(=S)n2NC(=O)Nc2ccc(Cl)c(Cl)c2)cc1,i,i,i,40µM
Cc1nc(N2CCN(Cc3ccccc3)CC2)nc2c1C(=O)CC(C)C2 (centres undefined),i,-110%,i,i
C#Cc1cccc(C(=O)NCc2nc(-c3ccccc3NC(C)=O)oc2C)c1,nt,nt,nt,i
COc1ccccc1C(=O)NC(=S)Nc1cccnc1Cl,i,i,i,i
O=c1[nH]cccc1-c1nc2ccccc2[nH]1,i,i,8.9µM,i
Cc1ccc(CNC(=O)/C=C/c2ccccc2Cl)cc1,i,i,i,i
Cc1ccc(Nc2nc(N)nc(CSC(=S)N3CCOCC3)n2)cc1,i,i,5µM,i
CCOc1ccc(N2C(=O)c3ccccc3NC2(C)CC)cc1 (centres undefined),i,i,3.5µM,i
O=C(CSc1nnc(-c2ccccc2)o1)N1CCCCC1,i,i,3.2µM,i
COc1ccc2cc(CN(C(=O)c3cc(C)nn3C)C3CC3)c(-c3ccc(Cl)cc3)nc2c1,nt,nt,nt,i
SMILES,TCR act,Akt phos inh,BRCA1 expr act,PINK1 expr mod
CN(Cc1cc(Cl)cc(Cl)c1)[C@H]1C[C@H]2c3[nH]c4ccccc4c3CCN2C(=O)[C@H]1CO,nt,i,i,44.7µM
Cc1ccc2c(c1)NC(=O)c1cccnc1N2,i,i,4.5µM,i
CCOCCCNC(=O)c1cccs1,i,-116%,i,i
Clc1ccc(-c2cn3cccnc3n2)cc1,i,i,?,i
CCN(CC)c1ccc(/C=C/c2cccc[n+]2C)c(OC)c1,i,i,i,10µM
Cc1oc(-c2ccccc2NC(=O)C2CCC2)nc1CNC(=O)c1ccc(C#CC(C)(C)O)cc1,nt,nt,nt,i
COc1cc(OC)c(OC)cc1CN1CCOc2ccc(CN3CCN(C(C)=O)CC3)cc2C1,nt,nt,nt,i
CCc1cnc2c(c1SCc1cc(OC)cc(OC)c1)c(=O)n(C)c(=O)n2C,nt,nt,nt,i
O=c1[nH]c(=O)n([C@H]2C[C@@H](O)[C@@H](CO)O2)cc1F,nt,nt,i,i
COc1ccc(-n2c(CNC(=O)c3ccc(OC)cc3OC)nnc2SC)cc1,nt,nt,nt,i
N#C/C(C(=O)Oc1ccccc1)=C1\C=CC=CN1,i,i,3.2µM,i
CCc1cc(C(=O)NCC2Cc3cc(C)cc(-c4cc(C(C)=O)ccc4F)c3O2)n(C)n1 (centres undefined),nt,nt,nt,i
Cc1nc2cc(NC(=O)[C@@H]3C[C@@H](Sc4ccccn4)CN3Cc3ccc(F)cc3F)ccc2s1,nt,nt,nt,i
CC1CCCC(NC(=O)c2n[nH]c(=O)c3ccccc23)C1C (centres undefined),i,i,11.2µM,i
